Test results from the supplement of paper PMC12669032.

Experiments:
Experiment in all cases: growth AUC relative to DMSO control (median of replicates) (fraction); higher = more growth (less inhibition), active = hit call of the paper
Settings in all cases: 20 µM; 24 h;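 active = AUC reduced over 20% with Padj below 0.05 in at least 2 of 3 replicates; inactive = otherwise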
[1] = system: Akkermansia muciniphila
Method in brief: (§1)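 Starting at OD600 0.05, gut bacterial monocultures in mGAM were grown anaerobically at 37 °C with 20 µM compound (1% DMSO) under pierced gas-permeable seals. OD600 was read every hour for 24 h, and the lowest OD of each curve was set to 0. Area under the growth curve was normalised to the plate median of solvent-only wells, or to row and column medians on the industrial chemical plate, and the median of three biological replicates grown on separate days is given.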

[2] = system: Bacteroides caccae
Method in brief: as §1

[3] = system: Bacteroides clarus
Method in brief: as §1

[4] = system: Bacteroides dorei
Method in brief: as §1

[5] = system: Bacteroides stercoris
Method in brief: as §1

[6] = system: Bacteroides thetaiotaomicron
Method in brief: as §1

[7] = system: Bacteroides uniformis
Method in brief: as §1

[8] = system: Bifidobacterium longum subsp. longum
Method in brief: as §1

[9] = system: Clostridium difficile
Method in brief: as §1

[10] = system: Collinsella aerofaciens
Method in brief: as §1

Measured: growth AUC

Cc1cc(Cl)ccc1OC(C)C(=O)O (stereo not given)
inactive: [1] 0.902 | [2] 1.02 | [3] 0.996 | [4] 1 | [5] 1.01 | [6] 1.01 | [7] 1 | [8] 0.88 | [9] 1.03 | [10] 1.01

COP(=O)(OC)Oc1ccc(SC)c(C)c1
inactive: [1] 0.861 | [2] 0.994 | [3] 0.978 | [4] 1.03 | [5] 0.981 | [6] 0.979 | [7] 0.982 | [8] 1 | [9] 0.999 | [10] 0.993

CC(C)Oc1cc(-n2nc(C(C)(C)C)oc2=O)c(Cl)cc1Cl
inactive: [1] 1.21 | [2] 0.984 | [3] 0.942 | [4] 0.982 | [5] 0.884 | [6] 0.987 | [7] 0.898 | [8] 0.962 | [9] 0.932 | [10] 0.921

O=S(=O)(c1ccccc1)c1ccccc1
inactive: [1] 0.901 | [2] 0.966 | [3] 1.01 | [4] 0.993 | [5] 1.03 | [6] 0.997 | [7] 0.982 | [8] 1.01 | [9] 1.02 | [10] 0.964

CCC1(C(=O)NC(C)c2ccc(Cl)cc2)C(C)C1(Cl)Cl (stereo not given)
inactive: [1] 1.18 | [2] 0.963 | [3] 0.985 | [4] 0.884 | [5] 0.958 | [6] 0.909 | [7] 0.881 | [8] 0.969 | [9] 0.969 | [10] 0.942

CCc1cccc(CC)c1N(COC)C(=O)CCl
inactive: [1] 0.942 | [2] 1 | [3] 0.991 | [4] 0.949 | [5] 1.08 | [6] 0.957 | [7] 0.985 | [8] 1 | [9] 0.974 | [10] 0.989
